Assay outcomes (PubChem)
HDAC3 inhib – human HDAC3 inhibition | O15379 | recombinant HDAC3, fluorogenic peptide/trypsin coupled, fluorescence | inhibition, % at 8.3 µM | actives 0.15% (n = 320,000) | AID 2718; in the data active = inhibition above about 26%, passing the limit was not always enough; inconclusive = no clear call, values can overlap the other calls
CHT allo act – allosterically activates the human high affinity choline transporter; B-score at 10 µM; actives 0.49% (n = 310,000); AID 488977; Q9GZV3; CHT-expressing cells, membrane potential dye, choline EC20; stronger effect = higher value; LV-AA mutant CHT in HEK293 cells;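 active = initial fluorescence not abnormally high and integrated response B-score, plate-corrected, over 3 SD above library mean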
Target sequence (Q9GZV3 whole entry, looked up): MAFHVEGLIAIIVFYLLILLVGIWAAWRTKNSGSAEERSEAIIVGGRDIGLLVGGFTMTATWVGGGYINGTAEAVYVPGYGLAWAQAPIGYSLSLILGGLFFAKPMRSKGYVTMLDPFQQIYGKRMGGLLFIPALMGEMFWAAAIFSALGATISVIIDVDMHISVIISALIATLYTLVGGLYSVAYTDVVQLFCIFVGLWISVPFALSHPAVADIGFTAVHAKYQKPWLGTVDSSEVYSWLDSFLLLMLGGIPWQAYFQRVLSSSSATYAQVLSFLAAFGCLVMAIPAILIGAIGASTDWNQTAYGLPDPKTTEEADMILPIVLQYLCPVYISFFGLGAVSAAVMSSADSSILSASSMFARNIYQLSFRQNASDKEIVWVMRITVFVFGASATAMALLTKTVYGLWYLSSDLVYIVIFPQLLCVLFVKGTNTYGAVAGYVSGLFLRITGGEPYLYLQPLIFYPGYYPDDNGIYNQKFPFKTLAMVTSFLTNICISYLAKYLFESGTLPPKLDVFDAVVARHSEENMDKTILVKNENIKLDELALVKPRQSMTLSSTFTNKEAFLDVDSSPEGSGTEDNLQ
TMEM16A inh – mouse TMEM16A channel inhibition, primary screen | AID 588511 | HEK293 TMEM16A/YFP iodide influx fluorescence, ionomycin | normalized B-score (activity score, 25-100; higher = stronger inhibition) at 10 µM | actives 1.2% (n = 310,000);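 active = ratio plate-corrected score three or more library SD toward inhibition, starting fluorescence score within five deviations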;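 note: score derived from kinetic fluorescence span divided by baseline fluorescence per well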
CHT inh – human CHT choline transport inhibition. Q9GZV3. B-score at 10 µM. CHT-expressing cells, membrane potential dye, choline response; stronger effect = lower value. AID 488975. actives 0.86% (n = 310,000);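 active = B-score over 3 SD under the library average, and starting fluorescence ratio not unusually high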;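 note: choline stimulus applied at its EC90 after an EC20 pre-addition; B-score computed on integrated fluorescence ratio after choline addition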
ANO1 activ – mouse TMEM16A channel activation, primary screen. actives 0.3% (n = 340,000). Q8BHY3. B-score at 10 µM. AID 623877. HEK293 TMEM16A/YFP-H148Q/I152L, iodide quench fluorescence; stronger effect = lower value;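 active = fluorescence-ratio B-score plate-corrected deviation score at least 3 library SD below zero, with starting fluorescence score within 5 deviations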;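 note: channel opened by trigger with iodide after compound preincubation; score built on the fluorescence ratio of max minus min over baseline; more negative score means more quench and so TMEM16A activation or potentiation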
PHOSPHO1 block – blocks human PHOSPHO1 phosphatase activity | inhibition, % at 13.3 µM | recombinant PHOSPHO1, absorbance phosphatase assay | actives 1.1% (n = 290,000) | Q8TCT1; in the data active = inhibition above about 60%
* = called active by the depositor. Hits are enriched below; roughly 3.2% of the tested compounds scored in any of these assays.

Screening C=C(C)COc1ccc(-c2nc(N)ncc2Oc2ccccc2OC)c(O)c1 returned HDAC3 inhib 30*, CHT allo act inactive, TMEM16A inh inactive, CHT inh inactive, ANO1 activ inactive and PHOSPHO1 block 12.
Cc1cccc(NS(=O)(=O)c2ccc(C(=O)NCC3CCCO3)cc2)c1C (stereo not drawn) was read as HDAC3 inhib 9, CHT allo act inactive, TMEM16A inh inactive, CHT inh inactive, ANO1 activ inactive and PHOSPHO1 block 61*.
C=CCSc1nnc(-c2cc(Br)ccc2N)c(=O)[nH]1 was read as HDAC3 inhib 3, CHT allo act inactive, TMEM16A inh inactive, CHT inh inactive, ANO1 activ inactive and PHOSPHO1 block 90*.
Screening CCC(C)COC(=O)C(C#N)c1nc2ccccc2nc1N1CCCCC1 (stereo not drawn) returned HDAC3 inhib 1, CHT allo act inactive, TMEM16A inh inactive, CHT inh inactive, ANO1 activ inactive and PHOSPHO1 block 10.
Screening CCN(CC)c1ccc(C(=C2C=CC(=[N+](CC)CC)C=C2)c2ccc(N(CC)CC)cc2)cc1 returned ANO1 activ -6.6*.
Screening Cc1sc(NC(=O)CCC(=O)O)c(C#N)c1C returned HDAC3 inhib -8, CHT allo act inactive, TMEM16A inh inactive, CHT inh inactive, ANO1 activ inactive and PHOSPHO1 block 6.
O=C(CNC(=O)c1ccc(Cl)cc1)OCn1nnc2ccccc2c1=O was read as HDAC3 inhib -2 and ANO1 activ inactive.
Screening O=C(CSc1nc2ccccc2n1Cc1ccccc1)N/N=C/c1ccco1 returned HDAC3 inhib 1, CHT allo act inactive, TMEM16A inh inactive, CHT inh inactive, ANO1 activ inactive and PHOSPHO1 block 14.
For CCn1c(-c2ccc(Cl)cc2)n[nH]c1=S the results were HDAC3 inhib -5, CHT allo act inactive, TMEM16A inh inactive, CHT inh inactive, ANO1 activ inactive and PHOSPHO1 block 71*.
`O=C(Nc1nnc(-c2ccco2)s1)C1CCCCC1` gave HDAC3 inhib -11, CHT allo act inactive, TMEM16A inh inactive, CHT inh inactive, ANO1 activ inactive and PHOSPHO1 block 75*.
`COc1ccc2c(c1)S/C(=C\C(=O)c1ccncc1)N2C` gave HDAC3 inhib 4, CHT allo act inactive, TMEM16A inh inactive, CHT inh inactive, ANO1 activ inactive and PHOSPHO1 block 70*.
O=C(O)c1cc(N/N=C/c2ccc(OCc3ccccc3)cc2)ccc1Cl was read as HDAC3 inhib 1, CHT allo act inactive, TMEM16A inh inactive, CHT inh inactive, ANO1 activ inactive and PHOSPHO1 block 1.
`CN(C(=O)COC(=O)c1ccccc1NCc1ccco1)c1c(N)n(Cc2ccccc2)c(=O)[nH]c1=O` gave HDAC3 inhib -7, CHT allo act inactive, TMEM16A inh inactive, CHT inh inactive and ANO1 activ inactive.
For CCOC(=O)C1=C(CSc2nc3c(cc2C#N)CN(C)CC3)OC(N)=C(C#N)C1c1ccc(F)cc1 (stereo not drawn) the results were HDAC3 inhib -5, CHT allo act inactive, TMEM16A inh inactive, CHT inh inactive, ANO1 activ inactive and PHOSPHO1 block 67*.
For Cc1cc(C(=O)N/N=C2\CC(=O)c3ccccc32)c(C)n1-c1ccc(F)cc1 the results were HDAC3 inhib -4, CHT allo act inactive, TMEM16A inh inactive, CHT inh inactive, ANO1 activ inactive and PHOSPHO1 block 14.
Screening CCC(C(=O)NC1CCCCCC1)n1nc(C)c2c(C)n(-c3ccccc3)nc2c1=O (stereo not drawn) returned HDAC3 inhib 2, CHT allo act inactive, TMEM16A inh inactive, CHT inh inactive, ANO1 activ inactive and PHOSPHO1 block 65*.
O=[N+]([O-])c1ccc(NN=Cc2cc(Br)ccc2O)nc1 was read as ANO1 activ inactive.
